Data taken from PubChem BioAssay AID1159580 (chemical genetic matrix, 2015).
Values joined by “and” are separate entries in the source; they are usually repeats but may differ in a detail not shown here. Identical values can stand only once. Screen size: about 5,500 compounds; about 2,000 (36%) were called active. About 18% were inconclusive and are not listed. Rule as the data show it: active = normalized growth mostly below about 0.91 (no sharp cut-off); inconclusive = no clear call, values can overlap the other calls; inactive = mostly above about 0.92. This is one part of the list.

Assay: chemical genetic growth profiling, strain panel (AID 1159580);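 also: tested at 20 µM; growth read once vehicle control cultures reached saturation at 30 °C; 1 = growth at the plate median or of vehicle wells; lower values mean less growth of the strain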
Conditions: S. cerevisiae deletion strains, growth OD

Measured: normalized growth

O=c1c(O)c(-c2ccccc2)oc2ccc3occc3c12
0.72 (active) and 0.968 (inactive): locus YHR030C, strain SLT2, stronger effect = lower value
0.437 (active) and 0.978 (inactive): locus YJL095W, strain BCK1, stronger effect = lower value
active: locus YAL026C, strain drs2, stronger effect = lower value 0.808 | locus YAL030W, strain snc1, stronger effect = lower value 0.902 | locus YBL061C, strain skt5, stronger effect = lower value 0.811 | locus YBR009C, strain hhf1, stronger effect = lower value 0.627 | locus YBR023C, strain chs3, stronger effect = lower value 0.71 | locus YBR231C, strain swc5, stronger effect = lower value 0.799 | locus YBR279W, strain paf1, stronger effect = lower value 0.796 | locus YCL011C, strain gbp2, stronger effect = lower value 0.814 | locus YCL016C, strain dcc1, stronger effect = lower value 0.766 | locus YCL029C, strain bik1, stronger effect = lower value 0.749 | locus YCL061C, strain MRC1, stronger effect = lower value 0.801 | locus YCL069W, strain vba3, stronger effect = lower value 0.662 | locus YDL035C, strain GPR1, stronger effect = lower value 0.849 | locus YDL040C, strain nat1, stronger effect = lower value 0.93 | locus YDL074C, strain BRE1, stronger effect = lower value 0.671 | locus YDL101C, strain DUN1, stronger effect = lower value 0.858 | locus YDL192W, strain arf1, stronger effect = lower value 0.731 | locus YDR101C, strain arx1, stronger effect = lower value 0.765 | locus YDR137W, strain rgp1, stronger effect = lower value 0.798 | locus YDR159W, strain sac3, stronger effect = lower value 0.742 | locus YDR162C, strain NBP2, stronger effect = lower value 0.782 | locus YDR195W, strain ref2 1.23 [resistant] | locus YDR297W, strain sur2, stronger effect = lower value 0.849 | locus YDR318W, strain mcm21, stronger effect = lower value 0.799 | locus YDR335W, strain msn5, stronger effect = lower value 0.773 | locus YDR388W, stronger effect = lower value 0.847 | locus YDR392W, strain spt3, stronger effect = lower value 0.172 | locus YDR502C, strain sam2, stronger effect = lower value 0.783 | locus YEL003W, strain gim4, stronger effect = lower value 0.814 | locus YEL037C, strain rad23, stronger effect = lower value 0.86 | locus YEL061C, strain CIN8 (second series), stronger effect = lower value 0.71 | locus YER015W, strain faa2, stronger effect = lower value 0.829 | locus YER016W, strain bim1, stronger effect = lower value 0.92 | locus YER110C, stronger effect = lower value 0.767 | locus YER111C, strain swi4, stronger effect = lower value 0.793 | locus YER155C, strain BEM2 (second series), stronger effect = lower value 0.25 | locus YER155C, strain BEM2, stronger effect = lower value 0.807 | locus YER167W, strain BCK2, stronger effect = lower value 0.9 | locus YGL078C, strain dbp3, stronger effect = lower value 0.884 | locus YGL086W, strain mad1, stronger effect = lower value 0.764 | locus YGL173C, strain kem1, stronger effect = lower value 0.833 | locus YGL227W, strain vid30, stronger effect = lower value 0.888 | locus YGL240W, strain doc1, stronger effect = lower value 0.566 | locus YGL248W, strain PDE1, stronger effect = lower value 0.801 | locus YGL253W, strain hxk2, stronger effect = lower value 0.501 | locus YGR135W, strain pre9, stronger effect = lower value 0.713 | locus YGR229C, strain SMI1, stronger effect = lower value 0.416 | locus YGR252W, strain gcn5, stronger effect = lower value 0.593 | locus YHR079C, strain IRE1 (second series), stronger effect = lower value 0.873 | locus YHR094C, strain hxt1, stronger effect = lower value 0.904 | locus YHR142W, strain chs7, stronger effect = lower value 0.367 | locus YHR200W, strain rpn10, stronger effect = lower value 0.798 | locus YIL066C, strain RNR3, stronger effect = lower value 0.833 | locus YIL125W, strain kgd1, stronger effect = lower value 0.886 | locus YIR030C, strain dcg1, stronger effect = lower value 0.794 | locus YJL092W, strain hpr5, stronger effect = lower value 0.879 | locus YJL095W, strain BCK1 (second series), stronger effect = lower value 0.562 | locus YJL129C, strain trk1, stronger effect = lower value 0.852 | locus YJL164C, strain tpk1, stronger effect = lower value 0.781 | locus YJL166W, strain qcr8, stronger effect = lower value 0.74 | locus YJL168C, strain set2, stronger effect = lower value 0.925 | locus YJL187C, strain SWE1 (second series), stronger effect = lower value 0.847 | locus YJR043C, strain POL32, stronger effect = lower value 0.64
inactive: locus YAL013W, strain DEP1, stronger effect = lower value 0.925 | locus YAL021C, strain ccr4, stronger effect = lower value 0.987 | locus YBR021W, strain FUR4, stronger effect = lower value 0.889 | locus YBR171W, strain sec66, stronger effect = lower value 0.962 | locus YBR229C, strain ROT2, stronger effect = lower value 0.955 | locus YCR088W, strain abp1, stronger effect = lower value 0.93 | locus YDL005C, strain med2, stronger effect = lower value 0.951 | locus YDL185W, strain tfp1, stronger effect = lower value 0.938 | locus YDR001C, strain nth1, stronger effect = lower value 0.956 | locus YDR069C, strain doa4, stronger effect = lower value 0.941 | locus YDR150W, strain NUM1, stronger effect = lower value 0.954 | locus YDR334W, strain swr1, stronger effect = lower value 0.913 | locus YEL061C, strain CIN8, stronger effect = lower value 0.93 | locus YFR010W, strain ubp6, stronger effect = lower value 0.926 | locus YGL167C, strain pmr1, stronger effect = lower value 0.919 | locus YHR013C, strain ard1, stronger effect = lower value 0.921 | locus YHR027C, strain rpn1, stronger effect = lower value 0.937 | locus YHR079C, strain IRE1, stronger effect = lower value 0.956 | locus YIL073C, strain SPO22, stronger effect = lower value 0.733 | locus YJL115W, strain asf1, stronger effect = lower value 0.943 | locus YJL134W, strain LCB3, stronger effect = lower value 0.956 | locus YJL154C, strain vps35, stronger effect = lower value 0.939 | locus YJR066W, strain TOR1, stronger effect = lower value 0.883
